The entries come from a sample that favours hits as a whole.
MLL CXXC-DNA inh = blocks binding of human MLL CXXC domain to DNA | actives 0.037% (n = 290,000) | Potency, µM (top dose mostly 115 µM), inactives show at the highest dose activity change, negative = inhibition, usual class: inhibitors | AID 2662 | MLL-CXXC / FITC-HOXA9 DNA fluorescence polarization | Q03164; active means well fitted inhibition curve with a large enough effect in the polarisation, with a control signal flat, not every such curve was filed as active; inconclusive means small, poorly fitted or top-dose-only effect, or effect the other way, or a change in a side signal; inactive means no such curve, though single readings can be large or run the other way; the % refers to the polarisation; further: potency means the concentration at half of the fitted maximal effect
Target sequence (Q03164 whole entry, looked up, the tested form may be a part): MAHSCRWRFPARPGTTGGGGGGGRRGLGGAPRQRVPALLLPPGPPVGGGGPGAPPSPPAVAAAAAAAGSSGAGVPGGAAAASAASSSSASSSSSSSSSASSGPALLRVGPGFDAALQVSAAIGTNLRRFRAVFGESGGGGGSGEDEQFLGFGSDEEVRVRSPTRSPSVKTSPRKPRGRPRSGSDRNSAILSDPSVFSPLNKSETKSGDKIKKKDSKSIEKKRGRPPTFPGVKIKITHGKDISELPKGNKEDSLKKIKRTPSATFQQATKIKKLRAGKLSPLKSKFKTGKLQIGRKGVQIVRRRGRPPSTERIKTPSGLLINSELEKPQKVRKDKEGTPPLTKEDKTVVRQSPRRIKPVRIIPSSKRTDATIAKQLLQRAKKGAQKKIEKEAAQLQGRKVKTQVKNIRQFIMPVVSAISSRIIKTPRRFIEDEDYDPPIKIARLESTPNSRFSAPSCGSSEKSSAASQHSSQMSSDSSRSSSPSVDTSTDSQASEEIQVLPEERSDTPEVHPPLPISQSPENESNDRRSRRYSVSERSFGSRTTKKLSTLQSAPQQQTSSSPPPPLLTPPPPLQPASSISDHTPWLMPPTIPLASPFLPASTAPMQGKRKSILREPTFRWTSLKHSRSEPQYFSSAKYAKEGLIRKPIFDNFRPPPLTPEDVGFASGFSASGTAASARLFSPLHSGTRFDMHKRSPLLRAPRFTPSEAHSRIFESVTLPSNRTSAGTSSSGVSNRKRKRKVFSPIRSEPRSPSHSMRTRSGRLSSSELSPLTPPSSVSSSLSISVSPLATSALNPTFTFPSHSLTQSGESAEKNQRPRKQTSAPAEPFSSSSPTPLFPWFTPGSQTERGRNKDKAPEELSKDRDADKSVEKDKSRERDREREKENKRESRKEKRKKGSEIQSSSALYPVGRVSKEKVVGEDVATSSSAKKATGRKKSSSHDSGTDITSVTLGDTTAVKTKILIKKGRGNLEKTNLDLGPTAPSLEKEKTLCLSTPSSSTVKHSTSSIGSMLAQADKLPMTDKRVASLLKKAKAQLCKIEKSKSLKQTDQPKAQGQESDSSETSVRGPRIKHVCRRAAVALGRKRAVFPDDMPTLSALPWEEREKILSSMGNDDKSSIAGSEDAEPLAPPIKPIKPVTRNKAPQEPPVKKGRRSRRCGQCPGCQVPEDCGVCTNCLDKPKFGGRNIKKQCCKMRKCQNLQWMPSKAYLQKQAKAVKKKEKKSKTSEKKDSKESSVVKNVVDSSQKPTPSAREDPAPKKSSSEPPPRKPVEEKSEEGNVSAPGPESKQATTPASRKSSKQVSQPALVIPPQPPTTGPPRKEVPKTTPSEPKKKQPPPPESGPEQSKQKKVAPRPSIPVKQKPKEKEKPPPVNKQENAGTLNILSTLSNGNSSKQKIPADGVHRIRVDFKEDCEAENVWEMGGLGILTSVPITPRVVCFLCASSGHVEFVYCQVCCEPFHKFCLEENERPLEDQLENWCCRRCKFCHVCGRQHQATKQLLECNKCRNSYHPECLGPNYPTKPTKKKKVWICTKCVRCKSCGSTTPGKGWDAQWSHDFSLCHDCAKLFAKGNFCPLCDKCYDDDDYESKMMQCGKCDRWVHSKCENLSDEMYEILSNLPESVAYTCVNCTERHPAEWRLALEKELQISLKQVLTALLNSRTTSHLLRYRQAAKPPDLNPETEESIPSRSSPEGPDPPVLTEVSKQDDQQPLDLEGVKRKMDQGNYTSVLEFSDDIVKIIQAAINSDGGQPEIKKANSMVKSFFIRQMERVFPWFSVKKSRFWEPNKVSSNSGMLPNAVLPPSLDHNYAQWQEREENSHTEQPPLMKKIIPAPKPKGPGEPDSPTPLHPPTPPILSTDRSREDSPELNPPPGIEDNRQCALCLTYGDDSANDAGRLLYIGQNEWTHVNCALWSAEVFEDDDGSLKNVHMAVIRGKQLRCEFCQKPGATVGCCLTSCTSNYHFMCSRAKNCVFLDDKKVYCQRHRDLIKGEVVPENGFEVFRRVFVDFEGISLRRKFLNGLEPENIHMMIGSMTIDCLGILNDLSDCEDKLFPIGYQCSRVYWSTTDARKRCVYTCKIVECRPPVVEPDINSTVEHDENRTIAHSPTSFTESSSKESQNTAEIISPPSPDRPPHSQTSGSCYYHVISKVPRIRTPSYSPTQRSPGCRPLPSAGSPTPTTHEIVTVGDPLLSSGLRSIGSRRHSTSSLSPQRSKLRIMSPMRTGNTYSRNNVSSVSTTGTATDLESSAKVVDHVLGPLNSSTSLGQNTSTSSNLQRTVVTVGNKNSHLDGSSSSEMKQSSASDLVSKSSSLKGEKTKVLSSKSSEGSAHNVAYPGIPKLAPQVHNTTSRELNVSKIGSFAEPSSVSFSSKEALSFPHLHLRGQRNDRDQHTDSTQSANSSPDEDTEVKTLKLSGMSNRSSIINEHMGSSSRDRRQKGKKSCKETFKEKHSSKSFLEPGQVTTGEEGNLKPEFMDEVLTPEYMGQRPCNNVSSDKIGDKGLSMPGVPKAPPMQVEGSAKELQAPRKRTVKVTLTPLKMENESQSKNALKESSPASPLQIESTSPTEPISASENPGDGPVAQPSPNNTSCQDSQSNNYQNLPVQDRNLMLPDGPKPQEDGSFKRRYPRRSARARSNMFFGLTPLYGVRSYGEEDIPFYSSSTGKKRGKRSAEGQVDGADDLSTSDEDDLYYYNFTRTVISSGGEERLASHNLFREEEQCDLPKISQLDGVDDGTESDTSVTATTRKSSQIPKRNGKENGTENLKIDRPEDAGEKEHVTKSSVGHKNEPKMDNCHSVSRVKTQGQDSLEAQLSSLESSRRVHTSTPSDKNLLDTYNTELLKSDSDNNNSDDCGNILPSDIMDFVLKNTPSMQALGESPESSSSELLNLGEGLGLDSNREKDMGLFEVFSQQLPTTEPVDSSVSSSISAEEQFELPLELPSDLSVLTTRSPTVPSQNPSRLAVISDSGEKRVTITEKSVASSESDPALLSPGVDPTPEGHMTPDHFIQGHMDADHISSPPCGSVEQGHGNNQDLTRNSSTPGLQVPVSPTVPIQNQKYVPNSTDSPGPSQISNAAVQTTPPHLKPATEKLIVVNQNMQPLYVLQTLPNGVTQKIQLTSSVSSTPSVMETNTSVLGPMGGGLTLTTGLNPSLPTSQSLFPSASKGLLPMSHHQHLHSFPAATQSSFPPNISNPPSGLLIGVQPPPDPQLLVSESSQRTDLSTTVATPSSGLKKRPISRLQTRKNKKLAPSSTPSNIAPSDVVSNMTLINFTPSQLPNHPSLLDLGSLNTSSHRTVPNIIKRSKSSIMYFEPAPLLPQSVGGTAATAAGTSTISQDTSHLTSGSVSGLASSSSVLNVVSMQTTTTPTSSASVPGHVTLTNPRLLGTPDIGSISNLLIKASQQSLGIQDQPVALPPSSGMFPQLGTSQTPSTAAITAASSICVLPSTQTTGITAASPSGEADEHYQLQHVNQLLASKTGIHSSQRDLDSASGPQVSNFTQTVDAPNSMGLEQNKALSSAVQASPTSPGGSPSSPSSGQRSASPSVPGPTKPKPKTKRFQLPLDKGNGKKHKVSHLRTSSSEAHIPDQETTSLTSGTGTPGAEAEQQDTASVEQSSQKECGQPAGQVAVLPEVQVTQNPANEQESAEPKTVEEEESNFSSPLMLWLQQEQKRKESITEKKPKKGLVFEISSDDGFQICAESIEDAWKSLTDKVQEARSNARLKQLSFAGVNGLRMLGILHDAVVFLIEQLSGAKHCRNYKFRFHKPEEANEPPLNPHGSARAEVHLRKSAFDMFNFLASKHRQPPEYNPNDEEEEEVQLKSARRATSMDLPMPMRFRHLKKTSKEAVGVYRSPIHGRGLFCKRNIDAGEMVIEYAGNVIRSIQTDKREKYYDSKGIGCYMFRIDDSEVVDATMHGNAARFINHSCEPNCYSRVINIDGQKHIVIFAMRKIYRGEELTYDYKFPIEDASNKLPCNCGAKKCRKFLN
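Steps: dispense CXXC domain solution (7 uM) → pin compounds or unlabeled HOX-A9 DNA control → 5 min ambient → add FLSN-HOX-A9 solution (50 nM) → spin → 30 min ambient → fluorescence polarization. Tris pH 7.5/NaCl/DTT/BSA buffer.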
Menin-MLL FL inh = inhibitors of human menin-MLL interaction, wild-type MLL peptide; Fluorescence polarization, fluorescein-MLL peptide displacement from menin; FP activity change, % at 61.4 µM; 290,000 tested, under 10 active; AID 1766; active means well fitted curve in the direction sought with a large enough effect in the polarisation, not every such curve was filed as active; inconclusive means small, poorly fitted or top-dose-only effect, or effect the other way, or a change in a side signal; inactive means no such curve, though single readings can be large or run the other way; the % refers to the polarisation; further: % of control where 0% means no effect
Menin-MLL TR inh = menin-MLL binding inhibition, Texas Red mutant peptide; Menin + Texas Red MLL mutant peptide, fluorescence polarization; Potency, µM (highest dose often 61.6 µM), for the others: at the top dose FP activity change, negative = inhibition, hits mostly inhibitors; actives 0.23% (n = 270,000); active means well fitted inhibition curve with a large enough effect in the polarisation, with a control signal flat, not every such curve was filed as active; inconclusive means small, poorly fitted or top-dose-only effect, or effect the other way, or a change in a side signal; inactive means no such curve, though single readings can be large or run the other way; the % refers to the polarisation; further: potency means the concentration at half of the fitted maximal effect; % of control where 0% means no effect
RGS12 GoLoco inh-1 = inhibitors of human Gai1-RGS12 GoLoco interaction (red fluorophore); Gai1:RGS12 GoLoco peptide FP, rhodamine, 10 min; Potency, µM (titrated, usually from 61.6 µM), inactives show top-dose activity, negative = inhibition, usual class: inhibitors; actives 0.44% (n = 230,000); active means well fitted inhibition curve with a large enough effect, not every such curve was filed as active; inactive means no such curve, though single readings can be large or run the other way; further: potency means the concentration at half of the fitted maximal effect; on the % scale 0 is the no-effect control and ±100 the full control effect; nearly all actives have a fitted effect of over 30% in size
RGS12 GoLoco inh-2 = RGS12 (human) GoLoco motif inhibition, red FP; Gai1/rhodamine-RGS12 GoLoco peptide fluorescence polarization; shares compounds with RGS12 GoLoco inh-1; actives 50% (n = 110); Potency, µM (titrated, usually from 57.1 µM), for inactives: at the highest dose activity, negative = inhibition, usual class: inhibitors; active means well fitted inhibition curve with a large enough effect; inconclusive means small, poorly fitted or top-dose-only effect; inactive means no such curve, though single readings can be large or run the other way
* hit, by the source's call; ? = inconclusive; . = no result given; ! = a repeat was not active; [ ] = another dose, or the depositor's remark.

SMILES	MLL CXXC-DNA inh	Menin-MLL FL inh	Menin-MLL TR inh	RGS12 GoLoco inh-1	others
O=C(O)C[C@H](S)C(=O)O	.	.	.	6%[14.2 µM]
CCn1c(SCC(=O)N(C(C)C)C(C)C)nnc1-c1cc2ccccc2cc1O	15%	3	?	3.2µM*	RGS12 GoLoco inh-2=?
COc1ccc(CSCC(=O)N/N=C/c2ccc(OCC(=O)N3CCCCC3)cc2)cc1	1%	3	-14%	3.5µM*	RGS12 GoLoco inh-2=?
Cc1[nH]c2ccccc2c1C(=O)CN1CCN(C2CCCCC2)CC1	10%	3	8%	1.8µM*	RGS12 GoLoco inh-2=?
CCc1ccc(/C=C/c2c[nH]c3ccccc23)[n+](CC)c1	7%	?	3%	6.3µM*
CC(=O)Nc1ccc(NC(=O)c2ccc(NC(=O)c3ccccc3)cc2)cc1	-5%	.	.	.
CCC(=O)Nc1ccc(-c2nnc(SCC(=O)NCC3CCCO3)n2C)cc1 (configuration not stated)	-2%	2	12%	-6%	RGS12 GoLoco inh-2=12%
NC(=O)NC1NC(=O)NC1=O (configuration not stated)	-1%	-5	5%	18µM*!	RGS12 GoLoco inh-2=?
CC(=O)N1CCN(c2ccc(NCc3ccc(C)s3)cc2)CC1	0%	0	-4%[11.7 µM]	-23%
C/C1=C2/[N-]C(C(CC(N)=O)[C@@]2(C)CCC(=O)NCC(C)OP(=O)([O-])O[C@H]2[C@@H](O)[C@@H](n3cnc4cc(C)c(C)cc43)O[C@@H]2CO)[C@]2(C)N=C(/C(C)=C3N=C(/C=C4N=C1C(CCC(N)=O)C\4(C)C)[C@@H](CCC(N)=O)[C@]\3(C)CC(N)=O)[C@@H](CCC(N)=O)[C@]2(C)CC(N)=O.CC(=O)O.[Co] (some centres not stated)	-16%	7	?	.
NC(=O)[C@@H]1CCCN1C(=O)[C@H](Cc1cnc[nH]1)NC(=O)[C@@H]1CCC(=O)N1	1%	-1	5%	2%
COCOc1ccc(Br)cc1C(=O)/C=C\c1ccc2c(c1)OCO2	.	0[11.7 µM]	4%[11.7 µM]	.
CC(C)=CCC/C(C)=C/CO/N=C1/C[C@@H](O)[C@@H](O)[C@@H]2[C@H]3C(=O)N(c4ccc(F)cc4F)C(=O)[C@@H]3CC[C@@H]12	.	0[11.7 µM]	-7%[11.7 µM]	.
O=C(O)c1ccc(Cl)c2c1C1C=CCC1C(c1ccccn1)N2 (configuration not stated)	?	?	?	10µM*
CN(C)c1ncc2nc(-c3ccc(Cl)cc3)c(=O)n(C)c2n1	.	-12	18%	4%
Oc1cccc(-c2nc3ccccc3s2)c1	0%	0	30%	-3%
Cc1cc2nc3c(=O)[nH]c(=O)nc-3n(C)c2cc1C=O	.	?	-18%	10µM*
CO[C@@H]1COC(=O)CCC[C@@H](C)[C@H](OC)COC(=O)CCC[C@H]1C	.	0[11.7 µM]	17%[11.7 µM]	.
CC1=CC(C#N)(C#N)C(C#N)(C#N)C(c2ccccc2)N1 (configuration not stated)	40µM*	?	-7%	32µM*
COCC1=C2c3ccccc3[C@H](C[N+](=O)[O-])C(C(=O)OC)(C(=O)OC)CC2C2C(=O)N(c3ccccc3)C(=O)C2C1 (some centres not stated)	.	3	2%	2%
N#Cc1cc(-c2ccccc2)nn1-c1ccccc1	9%	0	12%	13µM*
Cn1c(SCC(=O)Nc2ccc3c(c2)oc2ccccc23)nnc1-c1ccccc1	22%	6	3%	3.5µM*	RGS12 GoLoco inh-2=7.9µM*
O=C(Nc1ccc(O)cc1)C1CC=CCC1 (configuration not stated)	4%	-1	?	25µM*
CCN1CCN(CCCNC(=O)c2cc3cc4ccc(OC)cc4nc3o2)CC1	-12%	0	?	10%
O=C(CSCc1ccccc1)N/N=C/c1ccc(OCC(=O)N2CCCCC2)cc1	12%	0	-20%	-5%	RGS12 GoLoco inh-2=6%
SMILES	MLL CXXC-DNA inh	Menin-MLL FL inh	Menin-MLL TR inh	RGS12 GoLoco inh-1	others
Cc1cc(C)c2c(=O)n(CC(=O)Nc3cccc(Cl)c3C)sc2n1	4%	10	.	4µM*	RGS12 GoLoco inh-2=14µM*
Cc1ccc(-c2nnc(SCC(=O)NCC3CCCO3)n2C)cc1 (configuration not stated)	3%	0	7%	11%
C[C@H]1COc2c(N3CCN(C)CC3)c(F)cc3c(=O)c(C(=O)NCc4ccco4)cn1c23	.	-3	2%	2%
Cc1nc(COC(=O)c2ccc(CO)cc2)cs1	4%	3	-9%	2%
ClC(Cl)Cl	13%	-1	0%	16µM*
O=C(N/N=C\c1cn(-c2ccccc2)nc1-c1ccccc1)c1ccc(Br)o1	21%	-1	32µM*	12%
Cc1[nH]n(-c2ccccc2)c(=O)c1N=Nc1ccc(C(=O)O)cc1	2%	-2	?	.
CCCCC(=O)OCC(=O)[C@]1(O)Cc2c(O)c3c(c(O)c2[C@H](OC2CC(NC(=O)C(F)(F)F)C(O)C(C)O2)C1)C(=O)c1c(OC)cccc1C3=O (some centres not stated)	-3%	-19	28µM*	3%
Cc1cccc(CNc2ccnc(-c3ccoc3)n2)c1	.	?	?	27%
CN=C1N[C@H](c2ccccc2)N(c2ccccc2)S1	.	7	-16%[24.8 µM]	5.6µM*	RGS12 GoLoco inh-2=13µM*
COc1ccc(-c2nn(-c3ccccc3)cc2/C=N/NC(=O)c2cccc(S(=O)(=O)Nc3ccccc3Cl)c2)cc1	6%	-3	16µM*	-15%
Nc1cc(N)nc(SCC(=O)Nc2ccc(Br)cc2Cl)n1	4%	0	6%	6.3µM*	RGS12 GoLoco inh-2=?
C/C=C\C1=C(CO)C(=O)[C@@H]2OC2C1=O (some centres not stated)	.	6[11.7 µM]	-7%[11.7 µM]	.
CCCCNCC	.	.	.	8%
Cc1n(CC(O)COCc2ccccc2)c2ccccc2[n+]1C (configuration not stated)	-3%	4	-13%	8.9µM*	RGS12 GoLoco inh-2=13µM*
CCC(C(=O)O)c1ccccc1 (configuration not stated)	.	-4	1%	28µM*
N#CCCn1c(=O)c(-c2ccc(Cl)cc2)nc2cnc(Nc3ccccc3)nc21	.	?	10µM*	105%
C=CCOc1ccc(C2OC34CCCCC3C(C#N)(C#N)C2(C#N)C(=N)O4)cc1 (configuration not stated)	-15%	?	-19%	-73%
CC[C@H](C)[C@H](NC(=O)CNC(=O)[C@H](CCCNC(=N)N)NC(=O)[C@H](CO)NC(=O)[C@H](C)NC(=O)[C@H](Cc1ccc(O)cc1)NC(=O)[C@H](Cc1c[nH]c2ccccc12)NC(=O)[C@H](C)NC(=O)[C@@H]1CCCN1C(=O)[C@H](CC(N)=O)NC(=O)[C@@H](NC(=O)[C@H](CC(=O)O)NC(=O)[C@@H]1CCCN1C(=O)[C@@H](NC(=O)[C@H](CCCNC(=N)N)NC(=O)[C@@H](NC(=O)[C@H](CCC(=O)O)NC(=O)[C@H](CCSC)NC(=O)[C@H](CO)NC(=O)[C@H](Cc1cnc[nH]1)NC(=O)[C@H](CCCNC(=N)N)NC(=O)[C@H](Cc1cnc[nH]1)NC(=O)[C@@H](NC(=O)[C@H](CCCNC(=N)N)NC(=O)[C@@H](N)CO)[C@@H](C)O)[C@@H](C)CC)[C@@H](C)O)[C@@H](C)CC)C(=O)N[C@@H](CCCNC(=N)N)C(=O)N1CCC[C@H]1C(=O)N[C@H](C(=O)NCC(=O)N[C@@H](CCCNC(=N)N)C(=O)N[C@@H](Cc1ccccc1)C(N)=O)C(C)C	.	-3	1%	.
O=C(O)c1cc(O)c2c(c1)[C@H]([C@H]1c3cc(C(=O)O)cc(O)c3C(=O)c3c(O[C@@H]4OC(CO)C(O)C(O)C4O)cccc31)c1cccc(O[C@@H]3OC(CO)C(O)C(O)C3O)c1C2=O (some centres not stated)	3%	?	?	7.9µM*
CO/N=C(/C(=O)N[C@H]1C(=O)N2C(C(=O)O)=C(COC(C)=O)CSC12)c1csc(N)n1 (some centres not stated)	.	-11	-3%	7.9µM*	RGS12 GoLoco inh-2=3%
CCNc1ncc2nc(-c3ccc(F)cc3)c(=O)n(C[C@H]3CCCO3)c2n1	.	3	7%	9%
COC(=O)NC(c1cccc(C)c1)[C@]1(C(C)=O)CCOC1=O (some centres not stated)	.	-2[11.7 µM]	1%[11.7 µM]	.
CSC1=NC2C(N1)N(C)C(=O)N2C (configuration not stated)	12%	-1	4%	16µM*
CC(N)(C(=O)O)c1ccc(P(=O)(O)O)cc1 (configuration not stated)	.	.	.	-5%
COc1cccc(/C=C2/C(=O)NN(c3ccccc3)C2=O)c1	-3%	-4	0%	.
CC(C)(C)NC[C@H](O)CSc1nc(-c2ccc(C(N)=O)s2)cs1	1%	-2	-5%	.
O=C(O)c1ccc2c3c(ncnc13)-c1ccccc1C2=O	-26%	?	-24%	18µM*

Assay outcomes from PubChem BioAssay.
